# Experimental data as given in PubChem BioAssay AID1159580 (chemical genetic matrix, 2015).
# Values joined by “and” are separate entries in the source; they are usually repeats but may differ in a detail not shown here. Equal values may be shown once. Among all 5,500 compounds or so, about 2,000 (36%) were called active. Not shown: some 18% with an inconclusive outcome. No stated cut-off is given here; in the data, active means normalized growth mostly below about 0.91 (no sharp cut-off); inconclusive means no clear call, values can overlap the other calls; inactive means mostly above about 0.92. This is one part of the list. More than one record can exist for a structure, and the calls need not agree.
# Assay: chemical genetic growth profiling, strain panel (AID 1159580);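 further: tested at 20 µM; growth read once vehicle control cultures reached saturation at 30 °C; 1 = growth at the plate median or of vehicle wells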
# Conditions: S. cerevisiae deletion strains, growth OD
smiles,measurement,setting,value
CN1C2CCC1CC(OC(c1ccccc1)c1ccccc1)C2 (stereo not given),normalized growth,"locus YAL013W, strain DEP1, stronger effect = lower value",0.825 (active) and 1.01 (inactive)
same,normalized growth,"locus YAL021C, strain ccr4, stronger effect = lower value",0.963 (inactive)
same,normalized growth,"locus YAL026C, strain drs2, stronger effect = lower value",0.975 (inactive)
same,normalized growth,"locus YAL030W, strain snc1, stronger effect = lower value",0.985 (inactive)
same,normalized growth,"locus YAL040C, strain CLN3, stronger effect = lower value",0.98 (inactive)
same,normalized growth,"locus YBL061C, strain skt5, stronger effect = lower value",0.989 (inactive)
same,normalized growth,"locus YBR009C, strain hhf1, stronger effect = lower value",0.968 (inactive)
same,normalized growth,"locus YBR021W, strain FUR4, stronger effect = lower value",1.02 (inactive)
same,normalized growth,"locus YBR023C, strain chs3, stronger effect = lower value",0.994 (inactive)
same,normalized growth,"locus YBR171W, strain sec66, stronger effect = lower value",0.977 (inactive)
same,normalized growth,"locus YBR229C, strain ROT2, stronger effect = lower value",0.989 (inactive)
same,normalized growth,"locus YBR231C, strain swc5, stronger effect = lower value",0.998 (inactive)
same,normalized growth,"locus YBR279W, strain paf1, stronger effect = lower value",0.967 (inactive)
same,normalized growth,"locus YCL011C, strain gbp2, stronger effect = lower value",0.982 (inactive)
same,normalized growth,"locus YCL016C, strain dcc1, stronger effect = lower value",0.969 (inactive)
same,normalized growth,"locus YCL029C, strain bik1, stronger effect = lower value",0.98 (inactive)
same,normalized growth,"locus YCL069W, strain vba3, stronger effect = lower value",0.989 (inactive)
same,normalized growth,"locus YCR088W, strain abp1, stronger effect = lower value",0.998 (inactive)
same,normalized growth,"locus YDL005C, strain med2, stronger effect = lower value",0.977 (inactive)
same,normalized growth,"locus YDL035C, strain GPR1, stronger effect = lower value",0.894 (inactive)
same,normalized growth,"locus YDL040C, strain nat1, stronger effect = lower value",0.992 (inactive)
same,normalized growth,"locus YDL074C, strain BRE1, stronger effect = lower value",0.665 (active)
same,normalized growth,"locus YDL101C, strain DUN1, stronger effect = lower value",0.914 (inactive)
same,normalized growth,"locus YDL134C, strain PPH21, stronger effect = lower value",0.924 (inactive)
same,normalized growth,"locus YDL185W, strain tfp1, stronger effect = lower value",0.969 (inactive)
same,normalized growth,"locus YDL192W, strain arf1, stronger effect = lower value",0.986 (inactive)
same,normalized growth,"locus YDR001C, strain nth1, stronger effect = lower value",0.989 (inactive)
same,normalized growth,"locus YDR069C, strain doa4, stronger effect = lower value",0.981 (inactive)
same,normalized growth,"locus YDR101C, strain arx1, stronger effect = lower value",1 (inactive)
same,normalized growth,"locus YDR137W, strain rgp1, stronger effect = lower value",1.01 (inactive)
same,normalized growth,"locus YDR150W, strain NUM1, stronger effect = lower value",1.01 (inactive)
same,normalized growth,"locus YDR159W, strain sac3, stronger effect = lower value",0.976 (inactive)
same,normalized growth,"locus YDR162C, strain NBP2, stronger effect = lower value",0.778 (active)
same,normalized growth,"locus YDR195W, strain ref2",0.975 (inactive)
same,normalized growth,"locus YDR297W, strain sur2, stronger effect = lower value",0.981 (inactive)
same,normalized growth,"locus YDR318W, strain mcm21, stronger effect = lower value",0.982 (inactive)
same,normalized growth,"locus YDR334W, strain swr1, stronger effect = lower value",0.999 (inactive)
same,normalized growth,"locus YDR335W, strain msn5, stronger effect = lower value",0.986 (inactive)
same,normalized growth,"locus YDR363W, strain ESC2, stronger effect = lower value",1 (inactive)
same,normalized growth,"locus YDR388W, stronger effect = lower value",0.972 (inactive)
same,normalized growth,"locus YDR392W, strain spt3, stronger effect = lower value",0.87 (inactive)
same,normalized growth,"locus YDR502C, strain sam2, stronger effect = lower value",0.964 (inactive)
same,normalized growth,"locus YEL003W, strain gim4, stronger effect = lower value",0.983 (inactive)
same,normalized growth,"locus YEL037C, strain rad23, stronger effect = lower value",0.977 (inactive)
same,normalized growth,"locus YEL061C, strain CIN8 (second series), stronger effect = lower value",0.988 (inactive)
same,normalized growth,"locus YEL061C, strain CIN8, stronger effect = lower value",0.983 (inactive)
same,normalized growth,"locus YER002W, strain NOP16, stronger effect = lower value",0.989 (inactive)
same,normalized growth,"locus YER015W, strain faa2, stronger effect = lower value",0.99 (inactive)
same,normalized growth,"locus YER016W, strain bim1, stronger effect = lower value",0.949 (inactive)
same,normalized growth,"locus YER110C, stronger effect = lower value",0.974 (inactive)
same,normalized growth,"locus YER111C, strain swi4, stronger effect = lower value",1 (inactive)
same,normalized growth,"locus YER155C, strain BEM2 (second series), stronger effect = lower value",0.985 (inactive)
same,normalized growth,"locus YER155C, strain BEM2, stronger effect = lower value",0.805 (active)
same,normalized growth,"locus YER167W, strain BCK2, stronger effect = lower value",0.939 (inactive)
same,normalized growth,"locus YFR010W, strain ubp6, stronger effect = lower value",0.973 (inactive)
same,normalized growth,"locus YGL078C, strain dbp3, stronger effect = lower value",0.98 (inactive)
same,normalized growth,"locus YGL086W, strain mad1, stronger effect = lower value",0.951 (inactive)
same,normalized growth,"locus YGL167C, strain pmr1, stronger effect = lower value",0.996 (inactive)
same,normalized growth,"locus YGL173C, strain kem1, stronger effect = lower value",0.982 (inactive)
same,normalized growth,"locus YGL227W, strain vid30, stronger effect = lower value",1 (inactive)
same,normalized growth,"locus YGL240W, strain doc1, stronger effect = lower value",1.02 (inactive)
same,normalized growth,"locus YGL248W, strain PDE1, stronger effect = lower value",0.842 (active)
same,normalized growth,"locus YGL253W, strain hxk2, stronger effect = lower value",0.999 (inactive)
same,normalized growth,"locus YGR078C, strain PAC10, stronger effect = lower value",0.802 (active) and 1.01 (inactive)
same,normalized growth,"locus YGR135W, strain pre9, stronger effect = lower value",0.936 (inactive)
same,normalized growth,"locus YGR252W, strain gcn5, stronger effect = lower value",0.895 (inactive)
same,normalized growth,"locus YHR013C, strain ard1, stronger effect = lower value",0.924 (inactive)
same,normalized growth,"locus YHR027C, strain rpn1, stronger effect = lower value",0.985 (inactive)
same,normalized growth,"locus YHR030C, strain SLT2, stronger effect = lower value",0.839 (active)
same,normalized growth,"locus YHR079C, strain IRE1 (second series), stronger effect = lower value",0.977 (inactive)
same,normalized growth,"locus YHR094C, strain hxt1, stronger effect = lower value",0.977 (inactive)
same,normalized growth,"locus YHR129C, strain ARP1, stronger effect = lower value",0.87 (active)
same,normalized growth,"locus YHR142W, strain chs7, stronger effect = lower value",0.968 (inactive)
same,normalized growth,"locus YHR200W, strain rpn10, stronger effect = lower value",0.981 (inactive)
same,normalized growth,"locus YIL066C, strain RNR3, stronger effect = lower value",0.952 (inactive)
same,normalized growth,"locus YIL073C, strain SPO22, stronger effect = lower value",0.804 (inactive)
same,normalized growth,"locus YIL125W, strain kgd1, stronger effect = lower value",0.982 (inactive)
same,normalized growth,"locus YIR030C, strain dcg1, stronger effect = lower value",0.986 (inactive)
same,normalized growth,"locus YJL092W, strain hpr5, stronger effect = lower value",0.99 (inactive)
same,normalized growth,"locus YJL095W, strain BCK1 (second series), stronger effect = lower value",0.987 (inactive)
same,normalized growth,"locus YJL095W, strain BCK1, stronger effect = lower value",0.723 (active)
same,normalized growth,"locus YJL115W, strain asf1, stronger effect = lower value",0.98 (inactive)
same,normalized growth,"locus YJL129C, strain trk1, stronger effect = lower value",0.975 (inactive)
same,normalized growth,"locus YJL134W, strain LCB3, stronger effect = lower value",0.997 (inactive)
same,normalized growth,"locus YJL154C, strain vps35, stronger effect = lower value",0.975 (inactive)
same,normalized growth,"locus YJL164C, strain tpk1, stronger effect = lower value",0.979 (inactive)
same,normalized growth,"locus YJL166W, strain qcr8, stronger effect = lower value",1.01 (inactive)
same,normalized growth,"locus YJL168C, strain set2, stronger effect = lower value",0.985 (inactive)
same,normalized growth,"locus YJL187C, strain SWE1 (second series), stronger effect = lower value",0.888 (inactive)
same,normalized growth,"locus YJL187C, strain SWE1, stronger effect = lower value",0.989 (inactive)
